Among all 5,500 compounds or so, about 2,000 (36%) were called active. Roughly 18% stayed inconclusive and do not appear here. Rule as the data show it: active = normalized growth mostly below about 0.91 (no sharp cut-off); inconclusive = no clear call, values can overlap the other calls; inactive = mostly above about 0.92. This is one part of the list.
Test: chemical genetic growth profiling, strain panel (AID 1159580);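 also: tested at 20 µM; growth read once vehicle control cultures reached saturation at 30 °C; 1 = growth at the plate median or of vehicle wells; lower values mean less growth of the strain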
Conditions: growth OD

Measured: normalized growth

CCN1CCN(C(=O)NC(C(=O)N[C@@H]2C(=O)N3[C@@H]2SC(C)(C)[C@@H]3C(=O)O)c2ccccc2)C(=O)C1=O (some centres not stated)
inactive: S. cerevisiae deletion strains, locus YJR075W, strain HOC1, stronger effect = lower value 1.01 | S. cerevisiae deletion strains, locus YKL009W, strain mrt4, stronger effect = lower value 1.02 | S. cerevisiae deletion strains, locus YKL068W, stronger effect = lower value 1 | S. cerevisiae deletion strains, locus YKL085W, strain MDH1 (second series), stronger effect = lower value 0.998 | S. cerevisiae deletion strains, locus YKL085W, strain MDH1, stronger effect = lower value 0.998 | S. cerevisiae deletion strains, locus YKL160W, strain elf1, stronger effect = lower value 0.985 | S. cerevisiae deletion strains, locus YKL190W, strain CNB1, stronger effect = lower value 1.01 | S. cerevisiae deletion strains, locus YKR001C, strain vps1, stronger effect = lower value 1.01 | S. cerevisiae deletion strains, locus YKR026C, strain gcn3, stronger effect = lower value 0.996 | S. cerevisiae deletion strains, locus YKR091W, strain srl3, stronger effect = lower value 1 | S. cerevisiae deletion strains, locus YLL001W, strain dnm1, stronger effect = lower value 0.979 | S. cerevisiae deletion strains, locus YLL026W, stronger effect = lower value 1.01 | S. cerevisiae deletion strains, locus YLL041C, strain sdh2, stronger effect = lower value 0.997 | S. cerevisiae deletion strains, locus YLR027C, strain aat2, stronger effect = lower value 0.998 | S. cerevisiae deletion strains, locus YLR039C, strain RIC1, stronger effect = lower value 0.991 | S. cerevisiae deletion strains, locus YLR058C, strain SHM2, stronger effect = lower value 1.02 | S. cerevisiae deletion strains, locus YLR102C, strain apc9, stronger effect = lower value 1 | S. cerevisiae deletion strains, locus YLR113W, strain HOG1, stronger effect = lower value 0.987 | S. cerevisiae deletion strains, locus YLR221C, strain rsa3, stronger effect = lower value 1 | S. cerevisiae deletion strains, locus YLR258W, strain gsy2, stronger effect = lower value 1 | S. cerevisiae deletion strains, locus YLR262C, strain YPT6 (second series), stronger effect = lower value 0.983 | S. cerevisiae deletion strains, locus YLR262C, strain YPT6, stronger effect = lower value 0.993 | S. cerevisiae deletion strains, locus YLR268W, strain sec22, stronger effect = lower value 1.02 | S. cerevisiae deletion strains, locus YLR320W, strain mms22, stronger effect = lower value 0.978 | S. cerevisiae deletion strains, locus YLR330W, strain CHS5, stronger effect = lower value 1.01 | S. cerevisiae deletion strains, locus YLR342W, strain FKS1 (second series), stronger effect = lower value 1.03 | S. cerevisiae deletion strains, locus YLR342W, strain FKS1, stronger effect = lower value 0.991 | S. cerevisiae deletion strains, locus YLR357W, strain rsc2, stronger effect = lower value 0.957 | S. cerevisiae deletion strains, locus YLR370C, strain arc18, stronger effect = lower value 1.01 | S. cerevisiae deletion strains, locus YLR371W, strain rom2, stronger effect = lower value 1.01 | S. cerevisiae deletion strains, locus YLR384C, strain iki3, stronger effect = lower value 0.992 | S. cerevisiae deletion strains, locus YLR418C, strain cdc73, stronger effect = lower value 1 | S. cerevisiae deletion strains, locus YML016C, strain PPZ1, stronger effect = lower value 1.01 | S. cerevisiae deletion strains, locus YML032C, strain rad52, stronger effect = lower value 1.01 | S. cerevisiae deletion strains, locus YML120C, strain ndi1, stronger effect = lower value 1.01 | S. cerevisiae deletion strains, locus YML124C, strain tub3, stronger effect = lower value 1.01 | S. cerevisiae deletion strains, locus YMR058W, strain fet3, stronger effect = lower value 1 | S. cerevisiae deletion strains, locus YMR078C, strain ctf18, stronger effect = lower value 1 | S. cerevisiae deletion strains, locus YMR125W, strain sto1, stronger effect = lower value 0.988 | S. cerevisiae deletion strains, locus YMR129W, stronger effect = lower value 1 | S. cerevisiae deletion strains, locus YMR205C, strain PFK2, stronger effect = lower value 1.01 | S. cerevisiae deletion strains, locus YMR223W, strain ubp8, stronger effect = lower value 1.01 | S. cerevisiae deletion strains, locus YMR231W, strain pep5, stronger effect = lower value 0.989 | S. cerevisiae deletion strains, locus YMR263W, strain SAP30, stronger effect = lower value 1.01 | S. cerevisiae deletion strains, locus YMR307W, strain GAS1, stronger effect = lower value 0.931 | S. cerevisiae deletion strains, locus YNL067W, strain RPL9B, stronger effect = lower value 1.01 | S. cerevisiae deletion strains, locus YNL071W, strain lat1, stronger effect = lower value 0.999 | S. cerevisiae deletion strains, locus YNL128W, strain TEP1, stronger effect = lower value 1.01 | S. cerevisiae deletion strains, locus YNL153C, strain GIM3, stronger effect = lower value 1.01 | S. cerevisiae deletion strains, locus YNL183C, strain NPR1, stronger effect = lower value 0.967 | S. cerevisiae deletion strains, locus YNL209W, strain ssb2, stronger effect = lower value 1 | S. cerevisiae deletion strains, locus YNL233W, strain BNI4, stronger effect = lower value 0.995 | S. cerevisiae deletion strains, locus YNL248C, strain rpa49, stronger effect = lower value 0.996 | S. cerevisiae deletion strains, locus YNL250W, strain rad50, stronger effect = lower value 1.01 | S. cerevisiae deletion strains, locus YNL271C, strain bni1, stronger effect = lower value 1.01 | S. cerevisiae deletion strains, locus YNL298W, strain CLA4, stronger effect = lower value 1.01 | S. cerevisiae deletion strains, locus YNL307C, strain MCK1, stronger effect = lower value 1.01 | S. cerevisiae deletion strains, locus YNL322C, strain KRE1 (second series), stronger effect = lower value 1 | S. cerevisiae deletion strains, locus YNL322C, strain KRE1, stronger effect = lower value 1 | S. cerevisiae deletion strains, locus YNR049C, strain mso1, stronger effect = lower value 0.993 | S. cerevisiae deletion strains, locus YNR052C, strain pop2, stronger effect = lower value 1.01 | S. cerevisiae deletion strains, locus YOL006C, strain TOP1, stronger effect = lower value 1.02 | S. cerevisiae deletion strains, locus YOL012C, strain htz1 1.52 | S. cerevisiae deletion strains, locus YOL147C, strain pex11, stronger effect = lower value 1 | S. cerevisiae deletion strains, locus YOR001W, strain rrp6, stronger effect = lower value 0.987 | S. cerevisiae deletion strains, locus YOR061W, strain CKA2, stronger effect = lower value 1.01 | S. cerevisiae deletion strains, locus YOR069W, strain VPS5, stronger effect = lower value 1.01 | S. cerevisiae deletion strains, locus YOR070C, strain gyp1, stronger effect = lower value 1 | S. cerevisiae deletion strains, locus YOR080W, strain dia2, stronger effect = lower value 0.997 | S. cerevisiae deletion strains, locus YOR083W, strain WHI5, stronger effect = lower value 0.976 | S. cerevisiae deletion strains, locus YOR106W, strain vam3, stronger effect = lower value 0.984 | S. cerevisiae deletion strains, locus YOR136W, strain idh2, stronger effect = lower value 1.01 | S. cerevisiae deletion strains, locus YOR144C, strain elg1, stronger effect = lower value 1.01 | S. cerevisiae deletion strains, locus YOR184W, strain ser1, stronger effect = lower value 1.02 | S. cerevisiae deletion strains, locus YOR231W, strain MKK1, stronger effect = lower value 0.985 | S. cerevisiae deletion strains, locus YOR265W, strain rbl2, stronger effect = lower value 1 | S. cerevisiae deletion strains, locus YOR270C, strain vph1, stronger effect = lower value 1.01 | S. cerevisiae deletion strains, locus YOR290C, strain snf2, stronger effect = lower value 1.01 | S. cerevisiae deletion strains, locus YOR316C, strain cot1, stronger effect = lower value 1.01 | S. cerevisiae deletion strains, locus YPL051W, strain arl3, stronger effect = lower value 0.983 | S. cerevisiae deletion strains, locus YPL055C, strain LGE1, stronger effect = lower value 1.01 | S. cerevisiae deletion strains, locus YPL078C, strain atp4, stronger effect = lower value 0.976 | S. cerevisiae deletion strains, locus YPL106C, strain sse1, stronger effect = lower value 1.02 | S. cerevisiae deletion strains, locus YPL240C, strain hsp82, stronger effect = lower value 0.988 | S. cerevisiae deletion strains, locus YPL241C, strain CIN2, stronger effect = lower value 1 | S. cerevisiae deletion strains, locus YPL256C, strain CLN2, stronger effect = lower value 0.962 | S. cerevisiae deletion strains, locus YPR119W, strain clb2, stronger effect = lower value 1.02 | S. cerevisiae deletion strains, locus YPR141C, strain kar3, stronger effect = lower value 1.02 | S. cerevisiae deletion strains, locus YPR163C, strain tif3, stronger effect = lower value 1.02 | S. cerevisiae deletion strains, locus YPR167C, strain met16, stronger effect = lower value 1.02 | S. cerevisiae deletion strains, strain wtn01, stronger effect = lower value 1.04 | S. cerevisiae strains, strain wild type, stronger effect = lower value 1.01
